The values below come from ChEMBL document CHEMBL3988442, “University of Dundee, Small-Polar-MMV Screening Library” (2021).

For the assay, the target named is AMP-activated protein kinase, AMPK (Homo sapiens) (UniProt P54646+O43741+P54619+Q9UGJ0+Q9Y478+Q13131+Q9UGI9). Kind of assay: AMP-dependent Kinase enzyme assay. An in vitro enzyme assay that detects ADP turnover that is directly proportional to AMPK activity. This uses naive AMPK that is activated during the assay with MK-8722. Format: functional. Details: scale not given: direction of the effect not stated beside the values. Particulars: 30 µM.
Consider `NC(=O)c1cc2c(nc1CC1CCCCO1)CCC2` (stereo not given), for which the Percent Effect was -4.87%.
Then `CCN(CCOC)C(=O)c1cc(COc2ccc3c(c2)CCCC3)on1`, with 0.118%.
Next, `CS(=O)(=O)N1CCCC(c2cccc(-c3ccccc3F)n2)C1` (stereo not given): 12.2%.
Then `O=C(c1ccccc1)C1CCN(C(=O)CC2COCCN2)CC1` (stereo not given), with 1.36%.
Regarding `CC(C)c1cc(C(=O)N[C@@H]2CC[C@@H](Oc3ccccc3)[C@@H]2O)on1`, the Percent Effect was determined as 16.6%.
Then `Cc1ccnc2c1NC(=O)CN2C(=O)CCC(F)(F)F`, with 1.79%; and `CCCc1nnc(N2CCC(N3CCCCCC3)CC2)o1`, with -2.81%; and `CCc1ccc2nc(C)cc(C(=O)NC3CCC(=O)N(C)C3)c2c1` (stereo not given), with -7.18%.
Then `CCC1c2ccccc2CCN1CCNS(C)(=O)=O` (stereo not given), with -4.87%; and `Cc1cncc(C2CCN(Cc3cnc(C)nc3)CC2)n1`, with 9.99%.
Next, `CCC[C@@H]1CN(Cc2cc(C#N)n(C)c2C)C[C@H]1NS(C)(=O)=O`: -87.1%.
Take `CN1CCN(CCOc2ccc(NC(=O)c3ccoc3)cc2)CC1`: the Percent Effect was -4.02%.
As to `Cc1cc(CNS(C)(=O)=O)ccc1N(C)C`, the Percent Effect came to 1.62%.
Then `COc1c(C2CCCN2CC(=O)Nc2nccs2)c(C)nn1C` (stereo not given), with 7.38%; and `Cc1ccc(CN(C)C(=O)CNC(C)(C)c2noc(C(C)(C)C)n2)o1`, with -1.82%; and `CC(C)[C@H]1CN(Cc2nccn2C)C[C@@H]1NC(=O)COCC(N)=O`, with 9.37%.
For `CCC(=O)Nc1cccc(OCC(=O)N(C)CCCC2CCCO2)c1` (stereo not given), the Percent Effect turned out to be 11.8%.
Regarding `Cn1cnc(S(=O)(=O)N2C[C@@H]3CC[C@H](C2)N(Cc2ccccn2)C3)c1`, the Percent Effect was 84.4%.
For `Cc1ncc2c(n1)CN(Cc1nc(-c3ccco3)oc1C)CC2`, the Percent Effect was -38.3%.
Next, `O=C(O)c1ccn(-c2ccc(NC(=O)c3ccccc3Cl)cc2)n1`: 5.04%; `Cc1cccc(C)c1Nc1noc2c1CN(C(=O)c1c[nH]nc1C)CC2`: 6.37%.
For the compound `CCc1nnc(Nc2cc(C)nc(C3CN(C(=O)C(C)C)CCO3)c2)s1` (stereo not given), the Percent Effect is -1.78%.
Then `COc1ccc(NC(=O)N2CCCC(CO)C2)c(C)c1` (stereo not given), with -4.81%.
On to `NCC(CO)Cc1cccc(OC(F)(F)F)c1` (stereo not given), for which the Percent Effect is -3.22%.
As for `COCCN(C)Cc1cc(Cl)ccc1OCC(O)CN1CCCCCC1` (stereo not given), the Percent Effect is -8.12%.
Turning to `CC(C(=O)N1CCCCC1)N1CCN(c2ncc(Cl)cn2)CC1` (stereo not given), the Percent Effect was -3.64%.
In the case of `Cc1cc(C)n(C2CN(c3nc(-c4ccncc4)nc4c3CCC4)C2)n1`, the Percent Effect was found to be 2.99%.
For `COc1ncc(NCc2ccc(C#N)cc2)cc1C(N)=O`, the Percent Effect was found to be 2.92%.
Then `COCc1ncc(CN2CCC3(CCC(=O)N(CC(C)O)C3)CC2)cn1` (stereo not given), with -3.44%; and `O=C(Cn1ccc2ncccc2c1=O)N1CCCCC1`, with -2.48%; and `O=C1NCCCCC1NC(=O)N1CCc2ccccc21` (stereo not given), with -3.02%.
Next, `COc1ccccc1-c1cccc(C2CCCN(C3CCOCC3)C2)n1` (stereo not given): -7.08%.
Then `CCOc1ccc(C(=O)NC2CC2)cc1C`, with 4.59%; and `CC(=O)Nc1ccc(CNC(=O)CNCc2snnc2C)cc1`, with -1.84%.
With `CNS(=O)(=O)CC(=O)NCc1cc2c(s1)CCCCC2`, the Percent Effect is -1.26%.
Then `CCc1nc(C)c(C(=O)N2C[C@@H](C(=O)O)[C@H](C3CC3)C2)s1`, with 2.29%; and `CSc1ncccc1C(=O)Nc1ccc(Cn2ccccc2=O)cc1`, with -11.3%; and `N#CC1CCN(C(=O)CN2CC(c3ccccc3)CC2=O)CC1` (stereo not given), with 5.49%.
Next, `CSc1ccc(C(=O)C2CCCN(C(=O)CCn3cnnn3)C2)cc1` (stereo not given): 10.2%; `NC(=O)C1(Cc2ccccc2-c2cncnc2)CCCNC1` (stereo not given): 3.1%.
